From PubChem
CHRM1 antagonist: human CHRM1 antagonism | CHO-K1 hM1, Fluo-8 calcium fluorescence, ACh EC80 antagonist | inhibition, % at 3 µM | 360,000 tested, 1.3% active | AID 588852;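 active means percent inhibition above its own plate's cutoff, namely the mean of that plate's compound wells plus 3 SD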;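 further: peak over basal fluorescence ratio during 140 s after agonist addition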
Target sequence (P11229 whole entry, looked up): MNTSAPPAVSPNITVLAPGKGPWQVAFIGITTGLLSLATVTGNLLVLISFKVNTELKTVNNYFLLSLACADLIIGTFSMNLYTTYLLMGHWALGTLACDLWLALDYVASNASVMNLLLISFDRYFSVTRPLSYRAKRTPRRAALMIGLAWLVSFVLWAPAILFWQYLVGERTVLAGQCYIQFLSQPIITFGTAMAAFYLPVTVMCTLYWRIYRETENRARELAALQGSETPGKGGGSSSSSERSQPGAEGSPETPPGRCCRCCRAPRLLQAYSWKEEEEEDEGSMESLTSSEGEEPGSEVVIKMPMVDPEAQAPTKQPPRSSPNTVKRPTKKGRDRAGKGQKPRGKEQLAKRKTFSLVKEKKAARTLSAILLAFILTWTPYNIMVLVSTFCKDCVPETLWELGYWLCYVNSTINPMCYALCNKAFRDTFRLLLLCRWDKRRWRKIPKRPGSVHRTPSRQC
CHRM1 PAM: potentiates human M1 receptor response to acetylcholine | P11229 | CHO-K1 hM1, Fluo-8 calcium fluorescence, ACh EC20; 0% = ACh EC20, 100% = maximal ACh | activation, % at 3 µM | 360,000 tested, 0.088% active | AID 588819; in the data active means activation above about 19%, passing the limit was not always enough
CHRM1 agonist: human M1 muscarinic receptor agonism; 360,000 tested, 0.33% active; activation, % at 3 µM; CHO-K1 hM1, Fluo-8 calcium fluorescence, agonist mode; 0% DMSO, 100% acetylcholine EC100;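 active means activation above the run's mean compound activation plus 3 SD, cut at about 16% in these data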;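 further: peak over basal fluorescence ratio within a 140 s kinetic read after compound addition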
CHO-K1 Ca PAM: nonselective activator or artifact in parental CHO-K1 calcium assay; ATP EC20, Fluo-8 calcium fluorescence; 0% at ATP EC20, 100% at ATP max; activation, % at 3 µM; 360,000 tested, 0.02% active; AID 602247;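 active means activation above the run cutoff, the mean activation of all test compounds plus 3 SD, cut at about 40% in these data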;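 further: peak over basal fluorescence ratio in a 140 s read after ATP addition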
CHO-K1 Ca antag: M1 antagonist counterscreen hit in parental CHO-K1 cells; ATP-induced calcium, Fluo-8 fluorescence; inhibition, % at 3 µM; AID 602250; 360,000 tested, 0.6% active;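 active means inhibition above a per-plate cutoff, the plate's mean sample inhibition plus 3 SD, cut at about 24% in these data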
CHO-K1 Ca ag: M1 agonist counterscreen hit in parental CHO-K1 cells | Fluo-8 calcium fluorescence; scaled to maximal ATP response, vehicle zero | activation, % at 3 µM | 360,000 tested, 0.48% active; in the data active means activation above about 15%;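 further: untransfected CHO-K1 host cells lacking M1 receptor as counterscreen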
Of the large screens only hits and unclear results are named; the others gave an inactive call. Most compounds without a hit are left out; they make up all but 2.3% or so of the library.

CSc1cccc(NC(=O)c2ccc(NC3=NC4CS(=O)(=O)CC4S3)cc2)c1 (stereo not drawn)	none
CCC1Oc2ccccc2N(CC(=O)NCCCN2CCOCC2)C1=O (stereo not drawn)	CHO-K1 Ca antag 27
CN(CC(=O)Nc1ccc(N2CCOCC2)cc1)C(=O)CCNC(=O)c1ccc(Br)cc1	none
CC(=O)NC(c1ccccc1)c1nc(-c2cccc(CO)c2)cs1 (stereo not drawn)	none
CCCOC(=O)c1cccc(Nc2nc(-c3cccnc3)nc3ccccc23)c1	CHRM1 antagonist 34
COC(=O)c1ccsc1NC(=O)CN1CCN(c2ncccn2)CC1	CHO-K1 Ca antag 25
O=C(/C=C\Nc1ccc(Br)cc1)c1cccnc1	none
COc1ccc(CN2CCC(Oc3ccc(C(=O)N4CCCC4)cc3)CC2)c(F)c1	CHRM1 antagonist 61
Cc1onc(-c2ccccc2)c1C(=O)OCC(=O)NC(C)c1ccc(Cl)cc1 (stereo not drawn)	none
COc1cc(/C=N/NC(=O)C2COc3ccccc3O2)ccc1O (stereo not drawn)	none
Cc1nnc(SCC(=O)c2cc(C)n(-c3c(C)n(C)n(-c4ccccc4)c3=O)c2C)s1	none
CN1CCC(C2(O)c3ccccc3CCc3ccccc32)CC1	CHRM1 antagonist 57
O=C(O)/C=C/C(=O)N1CCN(C(c2ccccc2)c2ccccc2)CC1	CHRM1 antagonist 42
CC(NC(=S)Nc1cccc(C(F)(F)F)c1)C(C)(C)C (stereo not drawn)	CHRM1 antagonist 46
CCCN1C2CCCC1CC(NC(=O)c1ccccc1)C2 (stereo not drawn)	CHRM1 antagonist 42
O=S1(=O)CC(N2CC=CC2)CN1Cc1ccc(F)cc1 (stereo not drawn)	CHO-K1 Ca antag 29
COC(=O)c1ccc(C(=O)N(C)C2CCCN(Cc3ccccc3F)C2)cc1 (stereo not drawn)	none
CCN1C(=O)[C@H]2[C@@H](c3ccc(OC)cc3)N3C(=O)CN(CCOC)C(=O)[C@@]3(Cc3ccccc3)[C@H]2C1=O	none
CCCN(S(=O)(=O)c1ccccc1F)S(=O)(=O)c1ccccc1Br	none
CCC1CCCCN1CCNC(=O)C1CCN(S(=O)(=O)c2c(C)noc2C)CC1 (stereo not drawn)	CHRM1 antagonist 48
CCc1ccc(CN2CCC(Oc3ccc(C(=O)N4CCCCC4)cc3)CC2)cc1	CHRM1 antagonist 42
O=C(CSC1=NS(=O)(=O)c2cc(F)ccc2N1)NCc1ccccc1	none
CCN=C(Nc1ccc2c(c1)OCO2)SC1CC(=O)N(c2ccc(OC)cc2)C1=O (stereo not drawn)	CHRM1 antagonist 26.7
CCCCc1cc2ccccc2c(OCCN(C)C)n1	CHRM1 antagonist 56
CCOC(=O)/C(=C\C=C1/Sc2ccccc2N1CC)C(C)=O	CHRM1 agonist 47, CHO-K1 Ca ag 38
CC(C)(C)n1ncc2c(=O)n(Cc3cccc(Cl)c3)cnc21	none
CCCCN1C(=N)N([C@@H](CN2CCC[C@H]2CN2C(N)=NC[C@@H]2Cc2ccccc2)C(C)C)C[C@H]1Cc1ccccc1	CHRM1 antagonist 59
O=C(Nc1nc2ccc(F)cc2s1)C1CCN(S(=O)(=O)c2cc([N+](=O)[O-])ccc2Cl)CC1	CHRM1 antagonist 32, CHO-K1 Ca antag 32
COc1ccccc1C(CNC(=O)c1ccc(-c2ccccc2Cl)o1)N1CCCC1 (stereo not drawn)	CHRM1 antagonist 84
CCN(CC)c1ccc(/C=N/NC(=O)OC(C)(C)C)cc1	none
CC(C)CNS(=O)(=O)c1ccc(CCC(=O)NCCc2ccccc2)cc1	none
CC(C)C(C(=O)Nc1ccncc1)c1ccc(Cl)cc1 (stereo not drawn)	CHO-K1 Ca ag 17
Cc1ccc(NC(=O)C(OC(=O)c2ccc(O)cc2)c2ccccc2)cc1Cl (stereo not drawn)	none
Cc1ccc(CNC(=O)c2nnn(CC(=O)Nc3cc(C)cc(C)c3)c2N)cc1	none
Cc1cc(/C=C2\C(=N)N3N=C(c4ccco4)SC3=NC2=O)c(C)n1Cc1ccccc1	CHRM1 antagonist 52, CHRM1 agonist 42
O=C(CN1CCCCC1)NC1CCc2cc3c(cc21)CCC3 (stereo not drawn)	CHO-K1 Ca antag 27
Cc1c(CCOC(=O)C23CC4CC(CC(C4)C2)C3)sc[n+]1Cc1ccccc1	CHRM1 antagonist 64
CCCCNC(=S)Nc1ccc([N+](=O)[O-])cc1	CHRM1 antagonist 26.6, CHO-K1 Ca antag 34.4
CC(C)(C)CC(C)(C)NC(=O)/C=C/C(=O)O	none
COCCNC(=O)C1CCCN(S(=O)(=O)c2c(C)noc2/C=C/c2cccs2)C1 (stereo not drawn)	none
O=C(CCc1nc2ccccc2c(=O)[nH]1)Nc1nc(-c2cccs2)cs1	CHO-K1 Ca ag 18
Cc1nc(N)nc(N)c1-c1ccc(Cl)c(Cl)c1	CHRM1 antagonist 46
CC(C)(C)C1CCC2(CC1)C(C#N)=C(SCC(=O)Nc1ccccc1)NC(=O)C2C#N (stereo not drawn)	CHO-K1 Ca antag 27
O=C(NN1CCCCCC1)c1ccccc1F	none
CCOc1ccc(C(=O)NCc2ccc3c(c2)OCO3)cc1OCC	none
Brc1ccc(-c2csc3ncnc(-n4nnc5ccccc54)c23)cc1	none
CCN(C(=O)C1CCN(c2nc(-c3ccc(OC)cc3)no2)CC1)c1ccc(OC)cc1	CHRM1 antagonist 41.8
CCCCN1C(=N)N([C@@H](C)CN2CCC[C@H]2CN2C(N)=NC[C@@H]2Cc2ccccc2)C[C@H]1Cc1ccccc1	CHRM1 antagonist 94
O=C(CSc1nc2ccccc2s1)Nc1cc(S(=O)(=O)N2CCOCC2)ccc1O	none
CCOc1ccc(CCNC(=O)C(CCC(N)=O)NC(=O)OCc2ccccc2)cc1OCC (stereo not drawn)	none
COC(=O)c1cccc(NC(=S)Nc2ccc(Cl)c(Cl)c2)c1	CHO-K1 Ca antag 26
Nc1nc2ccc(Cl)cc2cc1C(=O)NCCc1c[nH]c2ccccc12	none (no result: CHRM1 antagonist, CHRM1 PAM, CHRM1 agonist)
COCc1c(C(=O)OCC(=O)N2CCCC2=O)oc2ccccc12	none
CCOC(=O)/C(=C/C=C1\Sc2ccccc2N1CC)C(C)=O	CHRM1 agonist 19, CHO-K1 Ca antag 28, CHO-K1 Ca ag 18
COc1cc(C)ccc1S(=O)(=O)NC(=O)C1(C)CCN1C(=O)c1ccc(C(F)(F)F)nc1C (stereo not drawn)	none
Cn1c(N)c(C(=O)CSc2nnnn2-c2ccccc2)c(=O)n(C)c1=O	none
